# From PubChem
# M1 antag = human CHRM1 antagonism. P11229. 360,000 tested, 1.3% active. AID 588852. inhibition, % at 3 µM. CHO-K1 hM1, Fluo-8 calcium fluorescence, ACh EC80 antagonist;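 active = percent inhibition above its own plate's cutoff, namely the mean of that plate's compound wells plus 3 SD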;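 also: peak over basal fluorescence ratio during 140 s after agonist addition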
# M1 ag = human M1 muscarinic receptor agonism; P11229; CHO-K1 hM1, Fluo-8 calcium fluorescence, agonist mode; 0% DMSO, 100% acetylcholine EC100; 360,000 tested, 0.33% active; activation, % at 3 µM; AID 588814;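 active = activation above the run's mean compound activation plus 3 SD, cut at about 16% in these data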;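 also: peak over basal fluorescence ratio within a 140 s kinetic read after compound addition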
# SKN-1 inh = blocks SKN-1 activity in C. elegans; C. elegans VP596 Pgst-4::GFP/RFP ratio, acrylamide-induced, 24 h; inhibition, % at 21.8 µM; 360,000 tested, 0.49% active;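 active = interference check ratio from 0.5 to 1.5 plus GFP to RFP signal ratio inhibition reaching or exceeding a fixed threshold, cut at about 30% in these data, passing the limit was not always enough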
# CHRM1 PAM = positive allosteric modulators of human M1 muscarinic receptor. P11229. CHO-K1 hM1, Fluo-8 calcium fluorescence, ACh EC20; 0% = ACh EC20, 100% = maximal ACh. activation, % at 3 µM. 360,000 tested, 0.088% active. AID 588819; in the data active = activation above about 19%, passing the limit was not always enough
# ATG4B inh = inhibitors of human ATG4B cysteine protease | ATG4B cleavage of LC3-PLA2, NBD-HPC fluorescence, 1 h | inhibition, % at 8.33 µM | 340,000 tested, 0.51% active | AID 504462; in the data active = inhibition above about 40%
# Target sequence (Q9Y4P1 whole entry, looked up): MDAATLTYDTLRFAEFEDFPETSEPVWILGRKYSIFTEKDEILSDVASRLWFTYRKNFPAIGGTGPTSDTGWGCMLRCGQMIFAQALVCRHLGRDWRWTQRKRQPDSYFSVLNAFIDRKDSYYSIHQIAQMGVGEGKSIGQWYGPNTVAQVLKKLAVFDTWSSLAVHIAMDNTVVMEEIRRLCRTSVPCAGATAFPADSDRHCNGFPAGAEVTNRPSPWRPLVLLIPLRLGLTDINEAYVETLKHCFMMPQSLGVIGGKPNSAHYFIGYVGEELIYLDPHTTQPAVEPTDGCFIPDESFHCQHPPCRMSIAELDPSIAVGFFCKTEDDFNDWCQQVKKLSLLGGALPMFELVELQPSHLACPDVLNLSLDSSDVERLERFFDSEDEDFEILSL
# Myeloid diff 2 = promotes myeloid progenitor differentiation. ER-HoxA9 myeloid progenitors, lysozyme-GFP differentiation, flow cytometry. calls only at 10 µM. 360,000 tested, 1% active. AID 624256;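 active = normalized GFP-positive differentiation at or above the plate's own cutoff, the solvent-only control mean plus 3 SD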;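 also: cells exposed to compound for four days before flow analysis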
# Numbers stand for hits; i = inactive; ? = inconclusive; nt = no result given; + = active, no number. An excerpt weighted towards active compounds, which were near 3.5% of everything screened.
SMILES,M1 antag,M1 ag,SKN-1 inh,CHRM1 PAM,ATG4B inh,Myeloid diff 2
CCc1noc(C)c1C(=O)NNC(=O)c1ccccc1F,i,i,i,i,i,i
CC(C(=O)Nc1ccc(OCc2ccccc2)cc1)N1CCCC1 (stereo not drawn),49.1,i,i,i,i,i
CCNc1ccc2noc3c2c1C(=O)c1ccccc1-3,35.7,75.2,i,i,i,nt
COc1ccc(-c2ccc3c(c2)S(=O)(=O)c2cccc(C(=O)N4CCN(c5ccccn5)CC4)c2C3=O)cc1OC,i,i,i,i,nt,i
O=C1CC(=C(c2ccccc2)c2ccccc2)C(=O)N1CCCCN1CCN(c2cccc(Cl)c2)CC1,39.0,i,i,i,i,i
COCCCNC(=O)c1cc(C)nn1-c1ccccc1,i,i,i,i,i,i
CC1Cc2ccccc2N1C(=O)CSc1nccc(=O)[nH]1 (stereo not drawn),i,i,i,i,i,i
O=c1c2cc(NC(=S)N3CCCC3)ccc2nc2n1CCCCC2,i,i,i,i,i,i
COc1ccc(NC(=O)/C(C#N)=C/c2cc(C)n(-c3ccc(N4CCOCC4)c([N+](=O)[O-])c3)c2C)cc1,i,i,i,i,i,?
CCOc1ccc(C=NNc2ccc(S(=O)(=O)Nc3ccccc3C(=O)O)cc2[N+](=O)[O-])cc1,i,i,i,i,i,i
CC(=O)c1ccc(NC(=O)c2ccc(C)c(Br)c2)cc1,i,i,i,i,i,i
Cc1nc(SCC(=O)NC(=O)NCc2ccccc2)nc(C)c1C,i,i,i,i,i,i
CCOC(=O)c1cc2occc2n1Cc1c(F)cccc1Cl,i,i,i,i,i,i
COc1ccc(-c2c(=O)n(OC)c3ccccc3[n+]2[O-])cc1OC,i,i,i,i,i,i
Cc1ccc(Cc2c(C)nc3nc(SCC(=O)NCCCN4CCCC4)nn3c2C)cc1,28.8,i,i,i,i,i
CCN(CC)C(=O)C1=C(C)N(CCCOC)C(=O)C(CC(=O)NCC2CCCCC2)C1 (stereo not drawn),i,i,i,i,nt,i
O=[N+]([O-])c1cccc(/C=C/c2ccccn2)c1,i,i,36,i,i,i
O=C(CCCC(=O)OCC(=O)c1ccc(Cl)cc1)NC1CCCCC1,i,i,i,i,i,i
CC(C)Cc1nnc(NC(=O)CCC(=O)N2CCN(C3CCCC3)CC2)s1,i,i,i,i,i,i
CC(C)c1ccc(CN2CCC(C)(Oc3ccc(Cl)cc3)C2)cc1 (stereo not drawn),i,i,i,i,nt,i
COc1cc(SC)ccc1C(=O)Nc1ccccc1,i,i,i,i,i,i
CC(=O)SCC[N+](C)(C)C,i,70,i,i,i,i
CC(C)[N+](C)(C)CC#CC(O)(c1ccccc1)c1ccccc1,98.9,i,i,i,i,i
N#CC1=C(N)N(c2ccc(F)cc2)C2=C(C1c1ccc(O)cc1)S(=O)(=O)CC2 (stereo not drawn),i,i,35,i,i,+
O=c1[nH]cc(C=NNc2ccccc2)c(=O)[nH]1,i,i,i,i,nt,i
SMILES,M1 antag,M1 ag,SKN-1 inh,CHRM1 PAM,ATG4B inh,Myeloid diff 2
O=[N+]([O-])c1ccccc1/C=C/CN1CCSCC1,i,i,i,i,i,i
Cc1cccc(S(=O)(=O)N(C)C[C@H]2OCc3cn(nn3)CCCC(=O)N([C@@H](C)CO)C[C@@H]2C)c1,i,i,i,i,nt,i
CCOC(=O)C1=C(C)NC(C)=C(C(=O)OCC)C1C(=O)OCC(=O)N(C)Cc1ccccc1,i,i,i,i,i,i
Cn1cc(C(=O)c2ccc(Cl)cc2)cc1-c1nc2ccccc2n1C,24,i,i,i,i,i
CC(C)CCC(CCN1CCCC1)c1ccc2c(c1)OCO2 (stereo not drawn),57.4,i,i,i,i,i
CCN1/C(=C/c2ccc3cc(C)ccc3[n+]2C)Sc2ccc3sccc3c21,i,i,i,i,i,i
